Bioassay records: PubChem BioAssay, National Center for Advancing Translational Sciences (NCATS)
HepG2 viability – kills HepG2 cells in TGF-b inhibitor counter-screen; HepG2 CAGA-GFP viability, ATP luminescence, 18 h; Potency, µM (top dose mostly 46.1 µM), inactives show at the top dose activity change, negative = cytotoxicity, most hits filed as cytotoxic; hit rate 0.76% among 410,000; AID 588856; also: potency is read from the fitted curve at half-maximal effect
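HepG2 CAGA-GFP cells (1000/well, DMEM with 1% FBS) received compound, then TGF-beta at 500 pg/mL final, and were incubated 18 hours at 37 degrees C. Viability was read by CellTiter-Glo luminescence. Media-only wells were set as complete cell-killing and DMSO as no toxicity.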
TDP1 cell CPT – DT40-hTDP1 cell growth loss with CPT; chicken DT40 Tdp1-/-;hTDP1 cells + 20 nM CPT, ATP luminescence, 48 h; Potency, µM (titrated, usually from 46.2 µM), for the others: top-dose activity change, negative = growth inhibition, most hits filed as inhibitors; hit rate 12% among 420,000; AID 686979; also: potency is read from the fitted curve at half-maximal effect; % is scaled to controls: 0 for no effect and ±100 for the full control effect; nearly all actives have a fitted effect of over 55% in size
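Chicken DT40 Tdp1-/- cells stably complemented with human TDP1 were seeded at 400 cells/well in medium containing 20 nM camptothecin, exposed to pin-transferred compounds, and grown at 37 °C for at least 48 hr. Viability was read as ATP luminescence.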
TGFb SMAD3 inh – TGF-b pathway inhibition | hit rate 1.2% among 410,000 | Potency, µM (titrated, usually from 46.1 µM), for inactives: at the top dose activity, negative = inhibition, most hits filed as inhibitors | HepG2 CAGA-GFP TGF-b/SMAD3 reporter, GFP fluorescence, 18 h; TGF-beta stimulated, 500 pg/mL final; also: potency is read from the fitted curve at half-maximal effect; % is scaled to controls: 0 for no effect and ±100 for the full control effect; nearly all actives have a fitted effect of over 65% in size
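HEPG2 CAGA-GFP cells (1000/well, DMEM with 1% FBS) were pre-incubated 2 h at 37 degrees C, given compound by pin tool, then stimulated with TGF-beta at 500 pg/mL final for 18 h before per-cell GFP fluorescence imaging.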
TDP1 cell noCPT – qHTS for Inhibitors of human tyrosyl-DNA phosphodiesterase 1 (TDP1): qHTS in cells in absence of CPT; DT40 Tdp1-/- hTDP1 cells, no CPT, ATP luminescence, 48 h; hit rate 15% among 420,000; Potency, µM (titrated, usually from 46.2 µM), for inactives: top-dose activity change, negative = growth inhibition, actives largely listed as inhibitors; also: potency is read from the fitted curve at half-maximal effect; % is scaled to controls: 0 for no effect and ±100 for the full control effect; nearly all actives have a fitted effect of over 55% in size
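Readout: luminescence from CellTiter-Glo after 30 min in the dark at RT. Cells: DT40 Tdp1-/- with stable hTDP1, 400/well. Exposure: compounds alone, ≥48 hr, 37 °C.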
TDP1 block – blocks human tyrosyl-DNA phosphodiesterase 1 | Q9NUW8 | recombinant TDP1, AlphaScreen DNA substrate cleavage | Potency, µM (top dose mostly 130 µM), for the others: at the top dose activity change, negative = inhibition, usual class: inhibitors | hit rate 0.28% among 350,000 | AID 485290; also: potency is read from the fitted curve at half-maximal effect; % is scaled to controls: 0 for no effect and ±100 for the full control effect; nearly all actives have a fitted effect of over 40% in size
Target sequence (Q9NUW8 whole entry, looked up): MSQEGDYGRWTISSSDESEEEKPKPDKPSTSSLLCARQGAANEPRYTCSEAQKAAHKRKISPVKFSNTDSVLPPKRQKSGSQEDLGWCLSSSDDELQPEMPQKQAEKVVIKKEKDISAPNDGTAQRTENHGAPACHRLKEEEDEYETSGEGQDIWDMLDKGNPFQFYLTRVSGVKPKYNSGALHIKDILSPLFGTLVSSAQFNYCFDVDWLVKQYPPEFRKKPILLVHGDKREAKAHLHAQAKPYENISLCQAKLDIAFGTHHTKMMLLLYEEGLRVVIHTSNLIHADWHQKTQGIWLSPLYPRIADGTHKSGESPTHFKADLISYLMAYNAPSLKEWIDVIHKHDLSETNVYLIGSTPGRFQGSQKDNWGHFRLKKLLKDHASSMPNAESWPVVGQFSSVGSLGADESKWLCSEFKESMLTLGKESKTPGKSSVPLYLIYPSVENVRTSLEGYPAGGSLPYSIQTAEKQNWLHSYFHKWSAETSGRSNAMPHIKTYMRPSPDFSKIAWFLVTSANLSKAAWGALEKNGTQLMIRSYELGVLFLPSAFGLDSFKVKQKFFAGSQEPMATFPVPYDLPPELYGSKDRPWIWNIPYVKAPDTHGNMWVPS
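Signal: AlphaScreen proximity between streptavidin donor and anti-FITC acceptor beads on intact substrate. Reaction: Tdp1 1 nM, substrate 15 nM final, 5 min RT after 15 min compound preincubation.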
IL1B secr inh – inflammasome signaling inhibition, IL-1 beta readout | THP-1 LPS/ATP IL-1B secretion, AlphaLISA, 16 h; hits give low values | activity change, % at 57.5 µM | hit rate 4.7% among 360,000; in the data active = activity change below about -50%; inconclusive = mostly about -30% to -49%; also: % is scaled to controls: 0 for no effect and ±100 for the full control effect
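Secreted IL-1B measured by AlphaLISA bead assay after 16 h compound exposure of THP-1 cells; compounds (final up to 57.5 uM) added 1 h before LPS (250 ng/mL) and ATP (1.25 mM) stimulation; lower signal means less secretion.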
* marks the source's active call; other numbers are inactive results; ? = inconclusive; . = no result shown; [ ] = another dose, or the depositor's remark. Rows were chosen to be rich in hits. Some 18% of all compounds tested hit in one or more screens of this group. Unless noted, calls follow the shape of the dose curve; as a rule, active = well fitted curve in the direction sought with a large enough effect; inconclusive = small, poorly fitted or top-dose-only effect, or another doubt; inactive = no such curve, though single readings can be large; an effect the other way counts as inactive or inconclusive.

SMILES | HepG2 viability | TDP1 cell CPT | TGFb SMAD3 inh | TDP1 cell noCPT | TDP1 block | IL1B secr inh
CN1C(=O)C(c2ccccc2[N+](=O)[O-])C(=O)c2ccccc21 (configuration not stated) | 8.2% | -22.7% | -0.1% | 4.5% | . | 14.3
Cc1ccc(SCC(=O)Nc2cccc(NC(=O)c3ccco3)c2)cc1 | -1.8% | -21.7% | -1.6% | 3.4% | -1.0% | 18.7
COc1cc(OC)nc(C(NC(=O)C2CCN(Cc3ccc(N(C)C)cc3)CC2)c2ccc(F)cc2)n1 (configuration not stated) | -5.5% | ? | -0.7% | ? | . | -6.5
Cc1ccc(-c2c(C)n3c4c(=O)n(C)c(=O)n(C)c4nc3n2-c2cccc(O)c2)cc1 | -3.5% | . | 8.9% | . | -1.9% | .
CCN(CC)S(=O)(=O)c1cccc(C(=O)Nc2ccc(C#N)cc2)c1 | -13.6% | ? | ? | 8.2µM* | 0.0% | -15.5
CCN(C)C1CN(Cc2cn(Cc3ccc(C(F)(F)F)cc3)nn2)S(=O)(=O)C1 (configuration not stated) | . | -8.6% | . | -2.3% | . | 0.8
Cc1ccccc1-c1noc(CSc2nnc(Cc3ccccc3)n2-c2ccc(F)cc2)n1 | -39.5% | ? | ? | 9.2µM* | -1.2% | .
Cc1ccc(CN(Cc2cccn2-c2nnc(N3CCCC3=O)s2)C(=O)Nc2cc(C)cc(C)c2)cc1 | -10.2% | ? | -25.4% | ? | 0.0% | .
C#CCOc1c(Cl)cc(/C=C2/C(=O)ON=C2C)cc1OC | 1.1% | ? | 4.4% | ? | . | 13.9
CN(CC(=O)Nc1ccccc1)CC(=O)Nc1ccccc1Cl | 3.3% | -14.2% | 2.4% | 8.5% | . | 14.6
O=C(CN1C(=O)NC2(CCCc3ccccc32)C1=O)c1ccc(Br)cc1 (configuration not stated) | -24.6% | ? | 1.2% | 13µM* | -0.1% | -8.1
c1ccc(NC2=NCCN2CCC2CCCCC2)cc1 | 0.8% | 23.1µM* | 12.0% | ? | . | 0.0
Cc1ccc(-n2nnnc2-c2cnoc2-c2cccc(F)c2)cc1 | -22.0% | 25.9µM* | -1.4% | ? | 2.6% | 47.2
CCc1ccccc1NC(=O)CN1C(=O)c2ccccc2Sc2ncccc21 | -4.4% | -12.8% | -22.9% | ? | -2.6% | .
COc1cc(NC(=O)CN(C)S(=O)(=O)c2ccc3c(c2)CC(C)N3C(C)=O)cc(OC)c1OC (configuration not stated) | -7.0% | ? | -0.1% | ? | 1.6% | 1.4
Cc1ccc(C)c(Cn2nc(-c3cc(C)ccc3C)ccc2=O)c1 | -43.4% | ? | ? | 20.6µM* | 7.0% | ?
C[C@H]1CN([C@@H](C)CO)C(=O)c2cc(NC(=O)C3CCCCC3)ccc2O[C@H]1CN(C)S(=O)(=O)c1ccccc1 | -7.0% | 20.6µM* | -21.2% | ? | 1.7% | -5.8
CCOC(=O)C1=C(C)NC(C)=C(C(=O)OCC)C1C(=O)OCC(=O)NCCc1ccccc1 | -24.8% | ? | -8.8% | 25.9µM* | 0.8% | -55.2*
Cc1nc(Nc2ccncc2)c2oc3ccccc3c2n1 | -29.6% | 10.3µM* | -11.8% | 11.6µM* | 4.2% | -93.2*
CCN1CCN(c2ccc(NC(=O)c3cc(OC)c(OC)c(OC)c3)cc2)CC1 | 0.2% | 11.0% | 1.3% | 2.7% | . | -20.7
COc1ccc(N/C(N)=N/c2nc(C)cc(C)n2)cc1 | -1.4% | -21.0% | -16.9% | ? | . | 82.3
Cc1cc2c(s1)c1cnn(Cc3cccc(F)c3F)c(=O)c1n2C | . | . | . | . | -3.6% | .
CN(C)S(=O)(=O)c1ccc(Nc2nc(C3CC3)nc3c2nnn3Cc2ccccc2Cl)cc1 | 3.9% | 9.2µM* | ? | 8.2µM* | 2.3% | -9.6
O=C(Cc1cccs1)NNC(=S)NC(=O)c1ccco1 | -93.6% | ? | -15.1% | 29.1µM* | 3.8% | 34.1
Cc1nn(-c2ccccc2)c(C)c1C(=O)OCC(=O)Nc1ccccc1F | -33.1% | ? | -15.5% | -18.3% | -0.1% | -14.6
SMILES | HepG2 viability | TDP1 cell CPT | TGFb SMAD3 inh | TDP1 cell noCPT | TDP1 block | IL1B secr inh
Cc1ccc(-n2nc3c(N4CCCC(C(=O)NCc5ccc(Cl)cc5)C4)nnc(C)c3c2C)cc1 (configuration not stated) | -23.2% | 9.2µM* | -27.1% | 18.4µM* | 2.8% | .
Cc1ccc(NC(=O)C(Cc2ccccc2)NC(=O)OCc2ccccc2)cc1C (configuration not stated) | -37.4% | ? | 0.0% | 23.1µM* | 2.7% | 13.8
COc1ccccc1N/C(N)=N/c1nc(C)cc(C)n1 | -39.5% | ? | -8.7% | ? | . | -7.8
CC(C)OC(=O)c1c(-c2ccccc2)c(-c2ccccc2)nn(C)c1=O | -31.7% | ? | ? | 20.6µM* | 4.7% | .
C/C(=N/OC(=O)c1ccc(Cl)cc1Cl)c1oc(C)nc1C | -9.9% | 3.9% | 9.9% | 4.6% | 6.3% | .
O=C(NCc1cccs1)C1CCCN(C(=O)Nc2ccccc2)C1 (configuration not stated) | 1.7% | -4.3% | -7.7% | 0.9% | 5.6% | 3.7
COc1ccc2c(c1)C(c1ccccc1OC)CC(=O)O2 (configuration not stated) | . | . | . | . | 12.6µM* | .
CC(=O)Nc1cc(-c2ccccc2Cl)cn2c(-c3ccc(S(C)(=O)=O)cc3)cnc12 | 4.9% | ? | -6.4% | ? | . | -50.4*
COCC1CCCN(Cc2ccc3c(c2)CN(C(=O)c2ccc(-n4cccn4)cc2)CCO3)C1 (configuration not stated) | . | 7.4%[9.04 µM] | . | -0.1% | . | .
CCOC(=O)/C=C/C(=O)OCC(=O)Nc1cccc(Cl)c1Cl | -25.7% | -18.4% | -27.0% | ? | 2.9% | -11.7
COC(=O)c1ccc2nc(-c3ccc(F)cc3)c(Cc3ccsc3)n2c1 | -51.5% | ? | ? | 18.4µM* | . | 25.4
COC(=O)c1cccc(NC(=O)CSc2nnc(C)o2)c1 | -11.3% | 7.1% | 2.4% | -4.4% | 8.7% | -3.0
CCCc1cnc(NCCNCC(O)COc2ccc(Cl)c(Cl)c2)nc1 (configuration not stated) | 20µM* | 16.4µM* | ? | 16.4µM* | 1.2% | .
CCCCN(C)CCNC(=O)c1nn(-c2ccc(OC)c(Cl)c2)c(=O)c2c1c1ccccc1n2C | 3.8% | ? | -6.7% | 18.4µM* | 2.3% | .
